± gives the standard deviation.
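Note: 1 nM active piRISC with 0.1 nM target library at 33 °C single turnover.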

The first assay relates to MILI (PIWIL2) piRISC loaded with L1MC piRNA (26 nt). Description: pre-steady-state target cleavage rate (min^-1); guide: L1MC piRNA 5'p-UAACUAAAUACUAUGCAAGCUGUAGG; MIWI and MILI are mouse PIWI proteins and EfPiwi is from a freshwater sponge; tags in brackets are library labels; higher = faster piRNA-guided slicing of the target. As to conditions: auxiliary factor: 500 nM mouse GTSF1. In a few lines:
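At 33 °C in HEPES–potassium acetate buffer, a transcribed, DNA-blocked target RNA library […] was exposed for 0–8 or 0–960 min to 1 nM active affinity-purified piRISC carrying a single synthetic guide, with or without 500 nM GTSF1 partner protein. Uncleaved targets were sequenced and normalised to depth and to weakly complementary targets. With three trials pooled and k3 capped at 0.0001 min^-1, a burst-and-steady-state fit produced the pre-steady-state cleavage rate.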
UCCUGGUACAGCUAGCAUAGUAUUUUGUUA: the “pre-steady-state target cleavage rate” value was found to be 0.085 ± 0.028.

UCCUGCAAGAGCUUGCAUAGUAUUUAGUUA: the “pre-steady-state target cleavage rate” value is 0.292 ± 0.025.

Take UCCUGGUACAGCUUGCUUAGUAUAUAGUUA: the “pre-steady-state target cleavage rate” value was found to be 0.197 ± 0.045.

Take UCCUGCUACAGCUUCAUAGUAUUUAGUUA: the “pre-steady-state target cleavage rate” value came to 0.231 ± 0.019.

With UCCUGCUACAGGUUGCUUAGUAUUUAGUUA, the “pre-steady-state target cleavage rate” value was 0.227 ± 0.012.

Turning to UCCUGGAUCAGCUUCGAUAGUAUUUAGUUA, the “pre-steady-state target cleavage rate” value amounted to 0.233 ± 0.018.

UCCUGGAUCAGCUAGGAUAGUAUUUAGUUA: the “pre-steady-state target cleavage rate” value worked out at 0.178 ± 0.013.

As to UCCUGGAUCAGCUUGGAUAGUAUUUAGUAA, the “pre-steady-state target cleavage rate” value amounted to 0.166 ± 0.019.

Regarding UCCUGGUACAGCUCGCAUAGUAUUUAGUUA, the “pre-steady-state target cleavage rate” value is 0.262 ± 0.023.

Consider UCCUGGAUCAGCUGUGCAUAGUAUUUAGUUA, for which the “pre-steady-state target cleavage rate” value turned out to be 0.232 ± 0.017.

Turning to UCCUGGUACAGCUUGCAUAGUAUUUAUUUA, the “pre-steady-state target cleavage rate” value came out at 0.166 ± 0.037.

Consider UCCUCCUACAGCAAGCAUAGUAUUUAGUUA, for which the “pre-steady-state target cleavage rate” value is 0.281 ± 0.014.

As to UCCUGGUACAGCUUGACAUAGUAUUUAGUUA, the “pre-steady-state target cleavage rate” value was 0.231 ± 0.025.

With UCCUGGUACAGCUUGCAUAGUAUUUAGUAUA, the “pre-steady-state target cleavage rate” value turned out to be 0.224 ± 0.031.

With UCCUGCUACAGCUUGCAUAGUACUUUAGUUA, the “pre-steady-state target cleavage rate” value was found to be 0.194 ± 0.025.

Staying with this assay, now noted: auxiliary factor: none (no GTSF1).
For UCCUGGUACAGCUUGCAUAGUAUCUUAGUUA, the “pre-steady-state target cleavage rate” value was 0.00861 ± 0.0033.

Regarding UCCUGCUACAGCUUGAUAGUAUUUAGUUA, the “pre-steady-state target cleavage rate” value came to 0.00396 ± 0.0021.

With UCCUCCUACCAGCUUGCAUAGUAUUUAGUUA, the “pre-steady-state target cleavage rate” value was found to be 0.00841 ± 0.0025.

For UCCUGGAUCAGCUUGCAUCGUAUUUAGUUA, the “pre-steady-state target cleavage rate” value was found to be 0.00789 ± 0.0027.

For UCCUGGAUGUCCUUGCCUAGUAUUUAGUUA, the “pre-steady-state target cleavage rate” value amounted to 0.00452 ± 0.002.

As for UCCUGCUUGAGCUUGCAUAGUAUUUAGUAA, the “pre-steady-state target cleavage rate” value worked out at 0.00365 ± 0.0027.

UCCUGGAUGAGCAUGCAUUGUAUUUAGUUA: the “pre-steady-state target cleavage rate” value is 0.00843 ± 0.003.

As for UCCUGCUACAGCUUGGAUAGUAUAUAGUUA, the “pre-steady-state target cleavage rate” value came to 0.00442 ± 0.0023.

On to UCCUGGUACAGCUAGCAUAGUAUUUAGUUA, for which the “pre-steady-state target cleavage rate” value was 0.00964 ± 0.0026.

Consider UCCUGCUAACAGCUUGCAUAGUAUUUAGUUA, for which the “pre-steady-state target cleavage rate” value is 0.00599 ± 0.0032.

For the sequence UCCUGCUACAGCUUGCUUUGUAUUUAGUUA, the “pre-steady-state target cleavage rate” value worked out at 0.00494 ± 0.0021.

As for UCCUGGAUGAGCUAGCAUUGUAUUUAGUUA, the “pre-steady-state target cleavage rate” value came to 0.00446 ± 0.0025.

With UCCUGGAACAGCUAGCAUAGUAUUUAGUUA, the “pre-steady-state target cleavage rate” value is 0.00629 ± 0.0023.

Regarding UCCUGGUAGUCCUUGCAUAGUAUUUAGUUA, the “pre-steady-state target cleavage rate” value worked out at 0.00932 ± 0.003.

UCCUGCUACAGCUUGCAUACUAUUUAGUUA: the “pre-steady-state target cleavage rate” value amounted to 0.0046 ± 0.0019.

On to UCCUGGAUGAGCUAGCAUAGUUUUUAGUUA, for which the “pre-steady-state target cleavage rate” value worked out at 0.00507 ± 0.0028.

Consider UCCUGGAUGAAGCUUGCAUAGUAUUUAGUUA, for which the “pre-steady-state target cleavage rate” value was 0.0106 ± 0.0031.

On to UCCUCCUAAAGCUUGCAUAGUAUUUAGUUA, for which the “pre-steady-state target cleavage rate” value amounted to 0.00372 ± 0.0021.

Regarding UCCUGGAUGUGCUUGCAUAGUAUAUUAGUUA, the “pre-steady-state target cleavage rate” value turned out to be 0.00381 ± 0.0027.

In the case of UCCUGCUACAGGUUGCAUAGUAAUUAGUUA, the “pre-steady-state target cleavage rate” value came to 0.00697 ± 0.0026.

As for UCCUCCUACAGCUUCAUAGUAUUUAGUUA, the “pre-steady-state target cleavage rate” value turned out to be 0.0049 ± 0.002.

Regarding UCCUGGAUCAGCUUGCAUAGUAUAAAGUUA, the “pre-steady-state target cleavage rate” value was determined as 0.00561 ± 0.0029.

Regarding UCCUGGUACAGCUAGCAUAGUAUUAAGUUA, the “pre-steady-state target cleavage rate” value amounted to 0.00537 ± 0.0026.

On to UCCUGGAUGACCUUGGAUAGUAUUUAGUUA, for which the “pre-steady-state target cleavage rate” value is 0.00594 ± 0.0024.

Turning to UCCUGGUACAGCUAGCAUAGUAUUUUGUUA, the “pre-steady-state target cleavage rate” value came out at 0.00427 ± 0.0033.

For the sequence UCCUGCAAGAGCUUGCAUAGUAUUUAGUUA, the “pre-steady-state target cleavage rate” value turned out to be 0.00624 ± 0.0028.

For UCCUGGUACAGCUUGCUUAGUAUAUAGUUA, the “pre-steady-state target cleavage rate” value stood at 0.00855 ± 0.0026.

Regarding UCCUGCUACAGCUUCAUAGUAUUUAGUUA, the “pre-steady-state target cleavage rate” value was found to be 0.00508 ± 0.0025.

Take UCCUGCUACAGGUUGCUUAGUAUUUAGUUA: the “pre-steady-state target cleavage rate” value stood at 0.0118 ± 0.0038.

For the sequence UCCUGGAUCAGCUUCGAUAGUAUUUAGUUA, the “pre-steady-state target cleavage rate” value amounted to 0.0034 ± 0.0021.

With UCCUGGAUCAGCUAGGAUAGUAUUUAGUUA, the “pre-steady-state target cleavage rate” value was determined as 0.00609 ± 0.0017.

UCCUGGAUCAGCUUGGAUAGUAUUUAGUAA: the “pre-steady-state target cleavage rate” value was 0.00324 ± 0.0026.

In the case of UCCUGGUACAGCUCGCAUAGUAUUUAGUUA, the “pre-steady-state target cleavage rate” value came out at 0.0138 ± 0.0045.

For the sequence UCCUGGAUCAGCUGUGCAUAGUAUUUAGUUA, the “pre-steady-state target cleavage rate” value turned out to be 0.0109 ± 0.0034.

As to UCCUGGUACAGCUUGCAUAGUAUUUAUUUA, the “pre-steady-state target cleavage rate” value worked out at 0.0109 ± 0.0041.

Regarding UCCUCCUACAGCAAGCAUAGUAUUUAGUUA, the “pre-steady-state target cleavage rate” value amounted to 0.00806 ± 0.0019.

As to UCCUGGUACAGCUUGACAUAGUAUUUAGUUA, the “pre-steady-state target cleavage rate” value was determined as 0.00764 ± 0.0035.

Take UCCUGGUACAGCUUGCAUAGUAUUUAGUAUA: the “pre-steady-state target cleavage rate” value was 0.00565 ± 0.0029.

Regarding UCCUGCUACAGCUUGCAUAGUACUUUAGUUA, the “pre-steady-state target cleavage rate” value turned out to be 0.00825 ± 0.0022.

For the origin of these results see the supplement of paper PMC10338343.
